HSF1 inhib = HSF1 inhibition. NIH3T3-HGL HSE-luciferase, MG132-induced, luminescence 8 h; stronger effect = lower value. AID 2098. 300,000 tested, 0.77% active. activity change, negative = inhibition, % at 7.5 µM (by protocol);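 active = more than half of replicate wells show activity change below -50%, luminescence cut by over half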;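 also: luciferase reports HSF-1 transcriptional activity via heat shock element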
HSF1 activator = increases HSF-1 driven luciferase reporter signal. NIH3T3-HGL HSF-1 luciferase reporter, MG132, 8 h; 100% = twice DMSO control signal. activation, % at 9 µM. 300,000 tested, 1.7% active. AID 504408;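 active = mean replicate activation of at least 50% with a set share of replicates each reaching 50%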
Vif imaging = HIV Vif inhibition; HEK293T cells, Vif self-association by quenched fluorescence, imaging, 24 h; AID 602346; 340,000 tested, 0.35% active; inhibition, % at 7.49 µM; in the data active = inhibition above about 50%, passing the limit was not always enough
esBAF inh = blocks esBAF chromatin remodeling in mouse ES cells; Bmi1-luciferase knock-in reporter, 24 h; 100% = twice the neutral-well signal; reporter increase, % at 12.5 µM; 350,000 tested, 2% active; AID 602393; in the data active = activation above about 40%;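 also: a rise in the Bmi1 reporter signal indicates esBAF inhibition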
Numbers stand for hits; 0 = inactive; ? = inconclusive; - = no result given. Only some compounds are listed: those with a hit (about 3.4% of all), similar ones and a draw of the others.

SMILES	HSF1 inhib	HSF1 activator	Vif imaging	esBAF inh
C[C@H](CO)N1C[C@H](C)[C@H](CN(C)C(=O)C2CCC2)Oc2ncc(-c3cccc(C#N)c3)cc2C1=O	-	-	-	0
O=C(Nc1ccccc1)C1=C[C@@H](c2ccc3c(c2)OCO3)C[C@@H](OCCCCO)O1	0	0	0	67
Cc1ccc2c(c1)sc1nc(=O)n(-c3cccc(Cl)c3)c(=O)n12	0	0	0	69.4
O=CNC1c2ccccc2CCc2ccccc21	-	-	61	0
O=C(Cc1ccccc1[N+](=O)[O-])NCc1ccccc1Cl	0	0	0	0
COC(=O)CNC(c1ccccc1)c1cc(Br)ccc1N (configuration not stated)	0	74	0	-
C[C@H](CO)N1C[C@H](C)[C@H](CN(C)Cc2ccc(Cl)c(Cl)c2)Oc2c(NS(=O)(=O)c3ccc(Cl)cc3)cccc2C1=O	-	-	-	0
O=C(NCC[C@@H]1CC[C@@H](NS(=O)(=O)c2cccc(F)c2)[C@@H](CO)O1)C1CCCC1	-	-	-	0
O=C(COc1ccc(Cl)cc1)Nc1ccc2oc(-c3ccncc3)nc2c1	0	0	-	0
CCc1cc2c(NCc3ccccc3)nc(C)nc2s1	0	0	0	0
CO[C@@H]1CN(C)C(=O)c2cc(NC(=O)Nc3cc(F)ccc3F)ccc2OC[C@@H](C)N(C(=O)c2ccccn2)C[C@@H]1C	-	-	-	0
CCN(CC)c1ccc(C(=O)Nc2cccc(F)c2)cc1	0	61	0	-
CCOCc1nnc(NC(=O)c2ccco2)s1	0	0	0	0
C[C@@H]1CCCCO[C@H](CN(C)S(=O)(=O)c2ccc(F)cc2)[C@@H](C)CN([C@@H](C)CO)C(=O)c2cc(NC(=O)Nc3cccc4ccccc34)ccc2O1	-	-	-	0
C/C(=N/NC(=O)c1cccs1)c1ccc(NC(=O)COc2ccc(Cl)cc2)cc1	0	0	-	50
COc1ccc(-c2cc(-c3ccccc3O)[nH]n2)cc1	0	85.1	0	-
Cc1noc(C)c1NC(=O)N(C)C[C@H]1Oc2ccc(NC(=O)Nc3cccc4ccccc34)cc2CC(=O)N([C@H](C)CO)C[C@@H]1C	-	-	-	0
Cc1noc(C)c1S(=O)(=O)Nc1ccc2c(c1)C(=O)N([C@@H](C)CO)C[C@H](C)[C@H](CN(C)Cc1ccc(Cl)c(Cl)c1)OCCCC[C@@H](C)O2	-	-	-	0
O=C(Cc1ccncc1)NCC[C@@H]1CC[C@@H](NC(=O)C2CCCC2)[C@H](CO)O1	-	-	-	0
CCCNC(=O)[C@H]1[C@H](CO)[C@H]2Cn3c(cccc3=O)[C@@H]1N2C(=O)NCCC	-	-	-	0
N#C[C@H]1[C@H](c2ccc(C3=CCCCC3)cc2)[C@H](CO)N1C(=O)CN1CCOCC1	-	-	-	0
Cc1ccc(O)c(NC(=O)c2cc(C)no2)c1	0	100	0	0
O=c1[nH][nH]c(=O)c2c(NS(=O)(=O)c3ccccc3)cccc12	0	0	0	46.2
C/C=C/c1cnc2c(c1)C(=O)N([C@@H](C)CO)C[C@@H](C)[C@@H](CN(C)C(=O)C1CC1)O2	-	-	-	0
C[C@@H]1CN([C@@H](C)CO)C(=O)c2cc(NS(=O)(=O)c3cccs3)ccc2O[C@@H](C)CCCCO[C@@H]1CN(C)CC1CCCCC1	-	-	-	0
SMILES	HSF1 inhib	HSF1 activator	Vif imaging	esBAF inh
C[C@@H]1CN([C@H](C)CO)C(=O)c2cc(Br)cnc2O[C@@H]1CN(C)CC1CCOCC1	-	-	-	0
CC(C)NC(=S)N1CCN(S(=O)(=O)c2cccc(C(F)(F)F)c2)CC1	0	0	0	-
COc1ccc(NC(=O)c2ccc3c(=O)n(-c4ccc(OC)cc4OC)c(=S)[nH]c3c2)c(OC)c1	0	0	0	-
Cc1noc(C)c1NC(=O)N(C)C[C@H]1Oc2c(NC(=O)Nc3ccccc3)cccc2C(=O)N([C@H](C)CO)C[C@H]1C	-	-	-	0
COc1ccc(Cn2nnc(C(=O)Nc3ccc4c(c3)OCCO4)c2N)cc1Br	0	0	0	0
CC(C)=CC(=O)Nc1ccc(OCc2ccccc2)cc1	0	0	0	50
O=C(Cc1ccccc1F)Nc1nc(-c2ccc(F)c(F)c2)cs1	0	0	0	65.1
C=C1SC(=Nc2ccccc2Cl)N(C(=O)c2sc3ccccc3c2Cl)C1(C)C	0	56.6	0	-
O=C(Cn1ncc(Cl)c(Cl)c1=O)N1CCOCC1	0	0	0	-
O=C(C[C@@H]1C[C@H]2c3cc(NS(=O)(=O)c4ccc(F)cc4)ccc3O[C@H]2[C@@H](CO)O1)NCC1CC1	-	-	-	0
Cc1cccc2c(C(=O)N3CCN(c4ccccn4)CC3)cc(-c3cccc(Br)c3)nc12	-79	0	0	0
O=C(CCCOc1ccc(Cl)cc1)N1CCCCCC1	0	0	-	62
CN1C(=O)c2cc(NC(=O)c3ccc(F)cc3)ccc2OC[C@H]2O[C@@H](CC(=O)NCC3CC3)CC[C@H]21	-	-	-	0
O=C(NNC(=O)c1ccccc1F)c1cccc(-n2cccc2)c1	0	0	-	45
Cc1ccccc1C(=O)Nc1ccc(Cl)cn1	0	0	0	0
O=C(C[C@@H]1C=C[C@@H](NC(=O)c2cnccn2)[C@H](CO)O1)NCc1ccccc1F	-	-	-	0
Nc1ccc(CSc2ccc(Cl)cc2)c(Cl)c1	-	-	0	103
C#Cc1ccc2c(c1)COc1c3ccccc3nn1-2	0	61.4	0	0
CCC(=O)n1nc(-c2ccc(OC)cc2)nc1SC	0	0	0	43
C=C1CCC[C@]2(C)C[C@H]3OC(=O)C(CNC(CC)CO)[C@H]3CC12 (some centres not stated)	0	142	0	0
Clc1ccc(-c2cnc3cccnn23)cc1	-	-	0	49.8
Cc1ccc(C(=O)O/N=C(\N)c2ccccn2)c(Cl)c1	-84.0	0	0	0
Cc1cccc2nc(CSc3nc4ccccc4o3)cn12	0	0	0	-
O=C(NC1CCCCC1)[C@@H]1CC=C[C@@H]2CCN(C3CCCCC3)C(=O)[C@@H]21	0	0	53	0
Cc1nc(-c2ccc(NC(=O)C3CCCCC3)cc2)cs1	0	57	0	68
SMILES	HSF1 inhib	HSF1 activator	Vif imaging	esBAF inh
Cn1cc(CNC(=O)c2ccc3nc(Cc4ccccc4F)oc3c2)cn1	0	0	0	-
COc1ccc(-c2csc(/C(C#N)=C(\O)CSc3nccn3C)n2)cc1OC	-88	0	0	0
COc1cccc(C(=O)Nc2ccc3c(c2)C(=O)N(C)C[C@@H](OC)[C@H](C)CN(C(=O)C2CCC2)[C@H](C)CO3)c1	-	-	-	0
C[C@H](CO)N1C[C@H](C)[C@@H](CN(C)C)Oc2ccc(NC(=O)Nc3ccc(F)cc3)cc2C1=O	-	-	-	0
N/C(=N\OC(=O)c1ccc(Cl)cc1Cl)c1ccccn1	-65.1	0	0	-
O=c1c(O)c(-c2ccc3c(c2)OCO3)oc2ccccc12	0	0	0	55
O=C(CCN1CCC(c2cccs2)=N1)c1cccs1	0	65	0	-
CS(=O)(=O)c1ncc(Cl)c(C(=O)Nc2ccc3ccccc3c2)n1	-92.7	0	0	-
O=C(Nc1ccc(OCC(=O)N2CCOCC2)cc1)c1ccccc1Cl	0	0	0	0
CC(C)C(=O)Nc1ccc2c(c1)C(=O)N(C)[C@@H]1CC[C@@H](CC(=O)NC3CCCC3)O[C@H]1CO2	-	-	-	0
CCOC(=O)c1c(S(=O)(=O)N2CCCCC2C)c(C)n(C)c1C (configuration not stated)	-88	0	0	0
Clc1ncnc2c1oc1ccccc12	0	0	0	52
O=C(Nc1nnc(SCc2ccccc2)s1)c1cccs1	0	0	-	?

Source: PubChem (Broad Institute)
